Whole data set: some 68,000 sequences, median “fluorescence intensity (a.u.)” near 9,100, cut for the highest 2% near 16,000. This is one part of a sample in which the highest values are shown more often than they occur.

Sequence of OsWRKY34 (Q0JBA9 entry or part of it): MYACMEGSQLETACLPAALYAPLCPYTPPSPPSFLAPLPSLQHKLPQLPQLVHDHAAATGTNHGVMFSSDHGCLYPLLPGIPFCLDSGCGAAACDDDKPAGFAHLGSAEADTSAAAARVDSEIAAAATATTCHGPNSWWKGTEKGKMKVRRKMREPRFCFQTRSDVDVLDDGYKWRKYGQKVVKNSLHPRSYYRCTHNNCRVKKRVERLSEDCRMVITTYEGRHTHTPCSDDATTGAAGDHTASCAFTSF

This assay deals with OsWRKY34 (Oryza sativa, UniProt Q0JBA9 1-250). The experiment in a line: protein-binding microarray (RPBM); PBS, 2% BSA, 51.3 ng/ul salmon testes DNA, 50 uM zinc acetate, 200 nM TF, 25 C, 1 h; high values mean tight binding. Particulars: protein: recombinant; tags: N-terminal polyhistidine and DsRed monomer fusion (pET32a); label: CyDye5-dUTP incorporated in the synthesized complementary strand; 3' TTTTT single-stranded linker to array surface; dsDNA, one strand shown. Summed up:
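Binding signal is defined as the fluorescence intensity of each feature in arbitrary units, read on an Axon 4000B scanner. Transcription factors with N-terminal polyhistidine and DsRed fusions came from E. coli BL21-CodonPlus and were purified on Ni–NTA. They were incubated at 200 nM for 1 h at 25 °C on a custom Agilent array that had been made double-stranded with Cy5-dUTP, with 50 µM zinc acetate present, and the array was washed.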
For the sequence “TATTATTATGATGGGTTTGTATATTAAAATTGTCAGTTTGCGGAGTCACCTAGTGCAG”, the binding signal is 8110 fluorescence intensity (a.u.).

For “TACCTCTCTTCTCTTCTCCAATCTCTATCTATGTCTTCTTCGGAGTCACCTAGTGCAG”, the binding signal is 8640 fluorescence intensity (a.u.).

Turning to “TCTATTTTATTTGGGTGGGGATAGTTTTAGTGGGAATTTGCGGAGTCACCTAGTGCAG”, the binding signal was 24200 fluorescence intensity (a.u.).

Take “CTCCGCCTCGCGCCGTTGTCGCCGTCGCCTCGCGCCGCCACGGAGTCACCTAGTGCAG”: the binding signal is 10100 fluorescence intensity (a.u.).

Regarding “AGGAAAACACTTAGATGGGCCGGATTACTTATCGAAATTTCGGAGTCACCTAGTGCAG”, the binding signal is 8360 fluorescence intensity (a.u.).

For the sequence “GTATTGAGGGCTTAATCGTGGTCGTGGGATATTATTTCATCGGAGTCACCTAGTGCAG”, the binding signal is 8390 fluorescence intensity (a.u.).

In the case of “CTTGTTGATGTGGGTGTTTCTTGGTCGATCCTTCTTGTTTCGGAGTCACCTAGTGCAG”, the binding signal was 8330 fluorescence intensity (a.u.).

Take “GATTTTTCTTTACATGTTCTTTTTCATCGATCTTTTGAGACGGAGTCACCTAGTGCAG”: the binding signal is 9460 fluorescence intensity (a.u.).

For “CGCTGACCACGTTGACCATCTTCCATTTCTTCCCCTCGCCCGGAGTCACCTAGTGCAG”, the binding signal is 18600 fluorescence intensity (a.u.).

“CCCGCTTCTTCCCCGCTGCTTGAATCAGTCGTATCCTCACCGGAGTCACCTAGTGCAG”: the binding signal is 11400 fluorescence intensity (a.u.).

“ACCTACCACCACCTTACCCTCTCGCTGACATCCCGGCCCCCGGAGTCACCTAGTGCAG”: the binding signal was 12000 fluorescence intensity (a.u.).

Take “GGCCGCGGCGGTGCGACGAAGAGCGGCGTCGGACAAGGGCCGGAGTCACCTAGTGCAG”: the binding signal is 35900 fluorescence intensity (a.u.).

Take “TCTTGATTGGTTGTTTTGGTTTGTTTCTTATTTATGTTTGCGGAGTCACCTAGTGCAG”: the binding signal was 8920 fluorescence intensity (a.u.).

Take “TATTTGATCCCGTTTTTTAAAATCGAGCTTACCGTTTGACCGGAGTCACCTAGTGCAG”: the binding signal is 10500 fluorescence intensity (a.u.).

For “CGTTGGATAATCTCTAGTACATGTATATACATTTGGCTCTCGGAGTCACCTAGTGCAG”, the binding signal is 8220 fluorescence intensity (a.u.).

With “TCAATTTTCTTGTTGACTCGGTGTTTTTGACTGTGGTCAACGGAGTCACCTAGTGCAG”, the binding signal was 10900 fluorescence intensity (a.u.).

Consider “CTCTATACCATACGCCATCTCCATCATCTCTCGATCCATCCGGAGTCACCTAGTGCAG”, for which the binding signal was 11300 fluorescence intensity (a.u.).

Turning to “GCTCGGCGGCGCCGCGGCGGCGGTGGCGGAGGCGGGGATGCGGAGTCACCTAGTGCAG”, the binding signal was 8910 fluorescence intensity (a.u.).

“GAGGAGAGCAGAACAGAACAAGAGGAGGAGAACAAAAAAACGGAGTCACCTAGTGCAG”: the binding signal is 8230 fluorescence intensity (a.u.).

For the sequence “TGCTCTCTCTCGTGTGGTCTGGTCCGCGCGCTCGTGTATACGGAGTCACCTAGTGCAG”, the binding signal was 9150 fluorescence intensity (a.u.).

Regarding “CACCAGCATCCTCGCACGGTCGCGACCCCTCCCGCACCTCCGGAGTCACCTAGTGCAG”, the binding signal is 8200 fluorescence intensity (a.u.).

“AAAACACCAAATTAGTTTTATTAAAACTAACTTTCAAATACGGAGTCACCTAGTGCAG”: the binding signal was 11900 fluorescence intensity (a.u.).

Turning to “CTTCAAACTTTTAATTTTTCCGTCACATCGAACTTTTCTACGGAGTCACCTAGTGCAG”, the binding signal is 9760 fluorescence intensity (a.u.).

In the case of “ATCCATCCGAGCTCTCTCTCTCTCTCTGTCTTCTCTCTACCGGAGTCACCTAGTGCAG”, the binding signal was 10700 fluorescence intensity (a.u.).

Regarding “AATTTCTGCTGCCATTTTCTATGTTCTTTAGTCTAAGTTTCGGAGTCACCTAGTGCAG”, the binding signal is 14700 fluorescence intensity (a.u.).

On to “CGCCGCTGCCGTTGACCGTGTTCCGGCACTTCTTCACGACCGGAGTCACCTAGTGCAG”, for which the binding signal was 17400 fluorescence intensity (a.u.).

“ATGGCGTTTGGGTTTGGCTCGGGTTGATCTGGATAAGGGACGGAGTCACCTAGTGCAG”: the binding signal is 9020 fluorescence intensity (a.u.).

Take “TCCACTATGGCCATCCTGATATCTTTGATCGTCTTTTCCACGGAGTCACCTAGTGCAG”: the binding signal was 17500 fluorescence intensity (a.u.).

For “CATCGCCACCACCGCAGCCGCCTCTCAATTAGGAACACGTCGGAGTCACCTAGTGCAG”, the binding signal was 10300 fluorescence intensity (a.u.).

For the sequence “TTTGTGTAACCGATATGTGGGCCCCACATATTTTATTATTCGGAGTCACCTAGTGCAG”, the binding signal was 9030 fluorescence intensity (a.u.).

As for “ATTAGGGATAACCGTCACTGTTTGTTGCTGTTTTTATGTTCGGAGTCACCTAGTGCAG”, the binding signal is 9960 fluorescence intensity (a.u.).

Regarding “TTGTCGTGTCACCTCCATTCTCACCCAACTTCCTTACCTACGGAGTCACCTAGTGCAG”, the binding signal is 13300 fluorescence intensity (a.u.).

On to “TTCGAAATATTTGACACCGTTGACTTTTTAGCACATGTTTCGGAGTCACCTAGTGCAG”, for which the binding signal was 30000 fluorescence intensity (a.u.).

Take “GCACACGCTTCATGTTGACATTTTATCGAATCGTGTTCTGCGGAGTCACCTAGTGCAG”: the binding signal was 8350 fluorescence intensity (a.u.).

For the sequence “TACGAGGAGGGCCCATGCGTCGGTGGGTAGGGTGAAAAGACGGAGTCACCTAGTGCAG”, the binding signal was 8690 fluorescence intensity (a.u.).

Regarding “CACCATTGACTTTTTAGCACATGTTTGACCGTTCGTCTTACGGAGTCACCTAGTGCAG”, the binding signal was 14800 fluorescence intensity (a.u.).

As for “ATATTTATTAGTTGGCGTGTATGTAAAACTTGTGTGTTTCCGGAGTCACCTAGTGCAG”, the binding signal was 8400 fluorescence intensity (a.u.).

Take “TTGTTTTCTACTCCTAATACTCTTTTGTCTGTCTCATCTGCGGAGTCACCTAGTGCAG”: the binding signal was 12400 fluorescence intensity (a.u.).

On to “GGGGCGGAAACGGGCGAGGGAGGCGCGGGGAGGGTTTAAACGGAGTCACCTAGTGCAG”, for which the binding signal is 22600 fluorescence intensity (a.u.).

With “CGACGGGAGAGGAGGAGCCGGTGGGCGGGGTGGGGCCCACCGGAGTCACCTAGTGCAG”, the binding signal was 11000 fluorescence intensity (a.u.).

Take “GGAGGAGGAGGAGGGAGAGGGTGGTGTAGTGGGAGCGGCCCGGAGTCACCTAGTGCAG”: the binding signal was 8170 fluorescence intensity (a.u.).

As to “CAGTAACAATCACTCATTCTCAGTATCTGCTACTCCTCTACGGAGTCACCTAGTGCAG”, the binding signal is 8710 fluorescence intensity (a.u.).

On to “GTAATGGCATATTTGCAATTATCCCTTTGTTTATTTATTTCGGAGTCACCTAGTGCAG”, for which the binding signal is 8510 fluorescence intensity (a.u.).

Turning to “TCAAACACGTACTAAAAAGTCAACGGTGTCAAACATTTTGCGGAGTCACCTAGTGCAG”, the binding signal was 15600 fluorescence intensity (a.u.).

In the case of “CGTTTTCTTTTTTCTTCCTCGCTTTCTCTCTCTCTCTCTCCGGAGTCACCTAGTGCAG”, the binding signal was 11600 fluorescence intensity (a.u.).

As for “GTCGTTGACTTTTTAACCACAACGTTTGACCATTCGTCTTCGGAGTCACCTAGTGCAG”, the binding signal is 21800 fluorescence intensity (a.u.).

The values are drawn from publication PMC7819943, “Rice protein-binding microarrays: a tool to detect cis-acting elements near promoter regions in rice”.
